Experimental data reported in paper PMC4081100, “A DNA-binding-site landscape and regulatory network analysis for NAC transcription factors in Arabidopsis thaliana”.

Columns and labels:
Assay in all cases: universal protein binding microarray (PBM); transcription factors of Arabidopsis thaliana; high values mean tight binding
Conditions in all cases: protein: recombinant; tags: GST; chain copies: 2; dsDNA, one strand shown
[1] = biological target: T1, GST-ANAC092(1-176) (Arabidopsis thaliana, UniProt Q9FKA0 1-176)
T1 sequence: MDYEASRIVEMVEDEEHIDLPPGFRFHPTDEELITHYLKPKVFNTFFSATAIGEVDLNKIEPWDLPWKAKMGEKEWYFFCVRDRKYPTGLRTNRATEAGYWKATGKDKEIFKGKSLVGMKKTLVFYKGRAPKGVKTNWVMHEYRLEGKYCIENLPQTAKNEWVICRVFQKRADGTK
Procedure, shortened: (§1)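 Binding is expressed as the normalised enrichment score (E-score). Proteins carrying a GST tag, whether NAC-domain, full-length or DNA-binding-domain forms, were induced in cells, and zinc acetate was added for zinc-finger proteins. After purification on glutathione–Sepharose 4B and quantification by A280 or anti-GST western blot, each was applied in duplicate at 200 to 500 nM final to custom all-10-mer Agilent 4 × 180K arrays made double-stranded by primer extension. Gapped and ungapped 8-mers were scored.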

[2] = biological target: T2, GST-ANAC019 NAC domain (Arabidopsis thaliana, UniProt Q9C932 14-162)
T2 sequence: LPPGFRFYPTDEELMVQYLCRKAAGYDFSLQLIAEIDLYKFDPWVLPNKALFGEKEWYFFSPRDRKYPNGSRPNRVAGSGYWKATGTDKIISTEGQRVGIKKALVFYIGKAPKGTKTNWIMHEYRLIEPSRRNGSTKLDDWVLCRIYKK
Procedure, shortened: as §1

[3] = biological target: T3, GST-ANAC055(1-171) (Arabidopsis thaliana, UniProt Q9LDY8 1-171)
T3 sequence: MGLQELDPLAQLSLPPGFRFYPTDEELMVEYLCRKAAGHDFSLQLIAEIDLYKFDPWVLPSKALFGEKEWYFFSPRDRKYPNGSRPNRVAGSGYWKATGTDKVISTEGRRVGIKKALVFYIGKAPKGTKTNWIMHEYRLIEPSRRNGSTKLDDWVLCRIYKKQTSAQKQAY
Procedure, shortened: as §1

[4] = biological target: T4, GST-ATAF1 NAC domain (Arabidopsis thaliana, UniProt Q39013 7-158)
T4 sequence: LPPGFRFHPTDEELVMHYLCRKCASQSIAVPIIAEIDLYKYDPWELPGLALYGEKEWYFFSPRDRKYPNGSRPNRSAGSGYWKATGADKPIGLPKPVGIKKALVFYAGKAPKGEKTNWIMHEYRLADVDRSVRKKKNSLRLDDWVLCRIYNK
Procedure, shortened: as §1

[5] = biological target: T5, GST-ANAC092(1-285) full length (Arabidopsis thaliana, UniProt Q9FKA0 1-285)
T5 sequence: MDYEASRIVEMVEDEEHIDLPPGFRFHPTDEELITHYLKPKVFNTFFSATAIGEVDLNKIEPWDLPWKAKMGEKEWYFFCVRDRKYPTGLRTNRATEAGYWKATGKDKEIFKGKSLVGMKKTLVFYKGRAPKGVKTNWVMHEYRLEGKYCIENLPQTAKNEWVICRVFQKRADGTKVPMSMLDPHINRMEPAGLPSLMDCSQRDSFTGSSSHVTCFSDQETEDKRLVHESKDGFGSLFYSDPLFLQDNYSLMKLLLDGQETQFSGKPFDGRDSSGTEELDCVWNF
Procedure, shortened: as §1

[6] = biological target: T6, GST-NAP(1-166) (Arabidopsis thaliana, UniProt O49255 1-166)
T6 sequence: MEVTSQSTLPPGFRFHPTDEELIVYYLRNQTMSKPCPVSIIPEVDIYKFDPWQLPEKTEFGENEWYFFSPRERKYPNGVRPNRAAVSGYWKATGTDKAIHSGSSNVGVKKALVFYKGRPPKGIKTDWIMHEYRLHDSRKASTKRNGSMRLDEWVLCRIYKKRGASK
Procedure, shortened: as §1

[7] = biological target: T7, GST-NST2(1-184) (Arabidopsis thaliana, UniProt Q9M274 1-184)
T7 sequence: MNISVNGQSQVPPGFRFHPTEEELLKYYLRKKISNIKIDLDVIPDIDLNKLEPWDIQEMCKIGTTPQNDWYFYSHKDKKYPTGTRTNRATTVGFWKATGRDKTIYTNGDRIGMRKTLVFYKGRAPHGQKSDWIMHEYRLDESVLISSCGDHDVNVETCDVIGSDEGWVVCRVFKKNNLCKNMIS
Procedure, shortened: as §1

[8] = biological target: T8, GST-SND1(1-203) (Arabidopsis thaliana, UniProt Q9LPI7 1-203)
T8 sequence: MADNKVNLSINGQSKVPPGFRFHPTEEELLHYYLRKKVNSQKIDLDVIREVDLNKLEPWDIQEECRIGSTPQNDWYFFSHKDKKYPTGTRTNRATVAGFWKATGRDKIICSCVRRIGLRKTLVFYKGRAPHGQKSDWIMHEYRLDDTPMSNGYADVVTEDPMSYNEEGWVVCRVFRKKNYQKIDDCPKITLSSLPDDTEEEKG
Procedure, shortened: as §1

[9] = biological target: T9, GST-VND3 NAC domain (Arabidopsis thaliana, UniProt Q9FH59 12-162)
T9 sequence: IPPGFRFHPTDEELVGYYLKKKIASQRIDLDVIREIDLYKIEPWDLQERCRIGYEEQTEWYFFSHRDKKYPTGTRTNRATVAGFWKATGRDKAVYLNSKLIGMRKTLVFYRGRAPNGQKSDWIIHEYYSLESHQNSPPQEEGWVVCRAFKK
Procedure, shortened: as §1

[10] = biological target: T10, GST-VND7 NAC domain (Arabidopsis thaliana, UniProt Q9C8W9 9-158)
T10 sequence: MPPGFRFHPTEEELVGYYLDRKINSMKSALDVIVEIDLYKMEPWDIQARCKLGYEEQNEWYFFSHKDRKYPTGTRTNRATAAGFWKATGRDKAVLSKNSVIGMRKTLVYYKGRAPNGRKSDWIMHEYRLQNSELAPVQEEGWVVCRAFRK
Procedure, shortened: as §1

Row | Sequence | binding signal [1] | binding signal [2] | binding signal [3] | binding signal [4] | binding signal [5] | binding signal [6] | binding signal [7] | binding signal [8] | binding signal [9] | binding signal [10]
1 | GATGCGTA | 0.368 E-score | 0.216 E-score | 0.227 E-score | 0.239 E-score | 0.416 E-score | 0.182 E-score | 0.185 E-score | 0.415 E-score | 0.267 E-score | 0.186 E-score
2 | AACGTACG | 0.297 E-score | 0.122 E-score | 0.207 E-score | 0.326 E-score | 0.403 E-score | 0.212 E-score | 0.184 E-score | 0.326 E-score | 0.308 E-score | 0.209 E-score
3 | ATACGGCA | 0.419 E-score | 0.361 E-score | 0.353 E-score | 0.365 E-score | 0.433 E-score | 0.411 E-score | 0.0642 E-score | 0.228 E-score | 0.414 E-score | 0.44 E-score
4 | CTAACGTA | 0.323 E-score | 0.0668 E-score | 0.216 E-score | 0.29 E-score | 0.391 E-score | 0.173 E-score | 0.277 E-score | 0.426 E-score | 0.25 E-score | 0.165 E-score
5 | CACGCATC | 0.396 E-score | 0.334 E-score | 0.291 E-score | 0.235 E-score | 0.44 E-score | 0.309 E-score | 0.125 E-score | 0.296 E-score | 0.239 E-score | 0.232 E-score
6 | TGCGTGAA | 0.325 E-score | 0.327 E-score | 0.258 E-score | 0.234 E-score | 0.414 E-score | 0.189 E-score | 0.198 E-score | 0.338 E-score | 0.281 E-score | 0.263 E-score
7 | ACACGCCA | 0.487 E-score | 0.382 E-score | 0.298 E-score | 0.227 E-score | 0.492 E-score | 0.294 E-score | 0.313 E-score | 0.379 E-score | 0.22 E-score | 0.257 E-score
